The antibiotic and cytotoxicity screens of Wong et al. (2023)
Screen size: about 39,000 compounds; about 3,300 (8.5%) were called active. Only a selection was taken, and actives are over-represented in it overall.

The molecules below were run on HepG2 (assay: cytotoxicity call (relative viability < 0.9)). Settings: 10 µM.

| SMILES | cytotoxicity call |
| --- | --- |
| COc1ccc(NC(=O)Nc2ccc3c(c2)C(=O)N([C@@H](C)CO)C[C@@H](C)[C@H](CN(C)S(=O)(=O)c2ccc(C)cc2)OCCCC[C@H](C)O3)cc1 | inactive |
| C=CCOC(=O)[C@@H]1[C@H]2C(=O)O[C@H](c3ccccc3)[C@H](c3ccccc3)N2[C@H](c2ccc(OCCOC(=O)[C@H]3C[C@H]4C(=O)NCC(=O)N4[C@H]3c3ccc(O)cc3)cc2)[C@@]12C(=O)Nc1ccccc12 | inactive |
| C[C@@H]1CN([C@H](C)CO)C(=O)c2cc(NC(=O)CCCN(C)C)ccc2O[C@H]1CN(C)Cc1ccccc1 | inactive |
| COc1cccc2c1C(=O)c1c(O)c3c(c(O)c1C2=O)C[C@@](O)(C(C)=O)C[C@@H]3O[C@H]1C[C@H](N)[C@H](O)[C@H](C)O1 | active |
| CC(C)CC#Cc1ccc2c(c1)O[C@@H](CN(C)C(=O)c1cccnc1)[C@H](C)CN([C@H](C)CO)S2(=O)=O | inactive |
| CO[C@H](C(=O)N(C)C[C@H]1OCc2ccccc2-c2c(n(C)c3ccccc23)C(=O)N([C@@H](C)CO)C[C@@H]1C)c1ccccc1 | inactive |
| COc1ccc(CNC(=O)C[C@@H]2CC[C@@H]3[C@@H](COc4ccc(NC(=O)C5CC5)cc4C(=O)N3C)O2)cc1 | inactive |
| C[C@@H]1CN([C@H](C)CO)C(=O)c2cc(NC(=O)Nc3ccccc3)ccc2O[C@@H](C)CCCCO[C@@H]1CN(C)Cc1ccc(Cl)c(Cl)c1 | active |
| C[C@@H]1CCCCO[C@H](CN(C)Cc2ccc(C(F)(F)F)cc2)[C@@H](C)CN([C@@H](C)CO)C(=O)c2cc(NC(=O)C3CCCCC3)ccc2O1 | active |
| O=C(NCCCO)c1cc2ccccc2oc1=O | inactive |
| Cc1ccc(S(=O)(=O)N(C)C[C@H]2OCCCC[C@H](C)Oc3ccc(NC(=O)NC4CCCCC4)cc3C(=O)N([C@@H](C)CO)C[C@H]2C)cc1 | inactive |
| C[C@H](CO)N1C[C@H](C)[C@@H](CN(C)Cc2ccc(C(=O)Nc3ccccc3N)cc2)Oc2ccc(NC(=O)Nc3ccc4c(c3)OCO4)cc2CC1=O | inactive |
| NCCCC[C@H](N)C(=O)O | inactive |
| C[C@@H]1CN([C@H](C)CO)C(=O)c2cc(NC(=O)C3CCCCC3)ccc2O[C@@H](C)CCCCO[C@H]1CN(C)C(=O)c1ccccc1 | inactive |
| C[C@@H]1CN([C@H](C)CO)C(=O)c2cccc(NS(C)(=O)=O)c2O[C@H]1CN(C)C(=O)Nc1ccc(F)cc1 | inactive |
| CN1C(=O)c2cc(NC(=O)c3ccc(F)c(F)c3)ccc2OC[C@H]2O[C@H](CC(=O)N3CCOCC3)CC[C@H]21 | inactive |
| C[C@@H]1CN([C@@H](C)CO)C(=O)c2cc(NS(=O)(=O)c3cn(C)cn3)ccc2O[C@@H](C)CCCCO[C@@H]1CN(C)C | inactive |
| O=C(C[C@H]1CC[C@@H](NS(=O)(=O)c2ccc(F)cc2)[C@@H](CO)O1)NCc1ccc(Cl)c(Cl)c1 | inactive |
| O=C(c1ccco1)N1CCNCC1 | inactive |
| C[C@@H]1CCCCO[C@@H](CN(C)S(=O)(=O)c2cn(C)cn2)[C@H](C)CN([C@H](C)CO)C(=O)c2cc(NS(C)(=O)=O)ccc2O1 | inactive |
